Results filed as inconclusive are left out. Active and inactive are the calls of the source. The call rests on the fitted dose curve; in most records, active means well fitted inhibition curve with a large enough effect; inconclusive means small, poorly fitted or top-dose-only effect; inactive means flat fitted curve, though single readings scatter.
Key:
Experiment in all cases: Cytotoxic Profiling of Annotated Libraries Using Quantitative High-Throughput Screening (AID 1296008); further: nearly all actives have a fitted effect of over 60% in size
Conditions in all cases: Five cell lines viability, CellTiter-Glo ATP luminescence, 48-72 h; max response: hits give low values
[1] = tested on: CRL-7250
Outline: (§1)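 Cytotoxicity was measured as CellTiter-Glo ATP luminescence, read after 10 min at room temperature. Compound treatment of the cells lasted 48 or 72 hr at 37 degrees Celsius in a qHTS format.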

[2] = tested on: HEK293
Outline: as §1

[3] = tested on: HaCat
Outline: as §1

[4] = tested on: KB-3-1
Outline: as §1

[5] = tested on: NIH3T3
Outline: as §1

Measured: max response
On the % scale 0 is the no-effect control and ±100 the full control effect.

CN1CCCC1Cc1c[nH]c2ccc(CCS(=O)(=O)c3ccccc3)cc12 (stereo not given)
inactive: [1] | [2] -7.1% | [3] | [4] 7.71% | [5]

C[C@@H]1O[C@@H](O[C@H]2[C@H](OC(=O)[C@]34CCC(C)(C)C[C@H]3C3=CCC5[C@@]6(C)CC[C@H](O[C@@H]7O[C@H](CO[C@@H]8OC[C@H](O)[C@H](O)[C@H]8O)[C@@H](O)[C@H](O)[C@H]7O)C(C)(C)C6CC[C@@]5(C)[C@]3(C)C[C@H]4O)OC[C@@H](O)[C@@H]2O)[C@H](O)[C@H](O[C@@H]2OC[C@](O)(CO)[C@H]2O)[C@H]1O[C@@H]1OC[C@H](O)[C@H](O[C@@H]2OC[C@@H](O)[C@H](O)[C@H]2O)[C@H]1O (stereo not given in full)
inactive: [1] | [2] -12.4% | [3] | [4] 6% | [5] -2.23%

CC1C(=O)OCC2=CC[N+]3([O-])CCC(OC(=O)C(C)(O)C1(C)O)C23 (stereo not given)
inactive: [1] 2.6% | [2] 3.51% | [3] | [4] 7.03% | [5]

C=C[C@H]1[C@H](O[C@@H]2O[C@H](CO)[C@@H](O)[C@H](O)[C@H]2O)OC=C(C(=O)OC)[C@H]1CC=O
inactive: [1] 3.16% | [2] -0.876% | [3] 4.35% | [4] | [5]

C=C1CC23CC(=O)C4C(CO)(CO)CCCC4(C)C2CCC1C3 (stereo not given)
inactive: [1] | [2] 2.8% | [3] | [4] | [5] -8.41%

CC(C)CC[C@@H](O)[C@](C)(O)[C@H]1CC[C@@]2(O)C3=CC(=O)[C@@H]4C[C@@H](O)[C@@H](O)C[C@]4(C)[C@H]3CC[C@]12C
inactive: [1] -1.43% | [2] 3.83% | [3] 4.07% | [4] | [5]

C[C@@H]1C[C@@H](O)[C@@]23CO[C@]2(CO)C[C@@H](O)CC3[C@@]12CC(c1ccoc1)OC2=O (stereo not given in full)
inactive: [1] -3.28% | [2] 0.731% | [3] | [4] | [5]

C[C@H]1CC[C@@]2(OC1)O[C@H]1CC3C4CC[C@H]5C[C@@H](O)CC[C@]5(C)C4CC(=O)[C@]3(C)[C@H]1[C@@H]2C (stereo not given in full)
inactive: [1] 2.1% | [2] -2.47% | [3] | [4] | [5] 3.42%

COc1cc(C)c(C(=O)NC2C(C)OC(OC3CCC(C)C4C3C=C(C)C3/C(C)=C\CC/C(C)=C/C5(C)C=C(C(=O)O)C(C)CC56OC(=O)/C(=C(\O)C34C)C6=O)C(O)C2(C)O)c(O)c1 (stereo not given)
inactive: [1] -0.565% | [2] -0.938% | [3] | [4] -0.929% | [5]

CC1=CC23[C@H](C=C(C(=O)O)[C@@H]2COC(=O)[C@]3(O)CO)[C@@H]1C (stereo not given in full)
inactive: [1] -1.44% | [2] 2.57% | [3] -3.69% | [4] 5.88% | [5]

CC[C@@H]1[C@H]2CCCCN3C(=O)C[C@H]([C@@H]4[C@H]1OC(=O)[C@H]4C)[C@@H]23
inactive: [1] -4.41% | [2] -4.7% | [3] | [4] -6.87% | [5]

CC1=C2C3OC(=O)C(C)C3(O)CCC2(C)CCC1 (stereo not given)
inactive: [1] 4.24% | [2] 2.89% | [3] 0.93% | [4] 2.02% | [5]

CC1CC2OCC3(O)CCC(O)C(C14CC(c1ccoc1)OC4=O)C23CO (stereo not given)
inactive: [1] | [2] -3.58% | [3] | [4] 9.94% | [5]

CCC1(O)CC2c3cc(OC)c(OC)cc3CCN2CC1CC(C)C (stereo not given)
inactive: [1] -19.7% | [2] 0.903% | [3] -10.4% | [4] 7.48% | [5]

CC1OC(O[C@H]2CC[C@@]3(C)C(CC[C@]4(C)C3CC=C3C5CC(C)(C)CC[C@]5(C(=O)OC5OC(CO)C(OC6OCC(OC7OCC(O)C(O)C7O)C(O)C6O)C(O)C5O)CC[C@]34C)C2(C)C)C(O)C(O)C1OC1OC(CO)C(O)C(OC2OC(CO)C(O)C(O)C2O)C1O (stereo not given in full)
inactive: [1] -2.46% | [2] -5.73% | [3] | [4] 2.43% | [5] -1.17%

COC(=O)C1=COC(OC2OC(CO)C(O)C(O)C2O)C2C(C)C(OC(C)=O)C(OC(=O)c3ccccc3)C12 (stereo not given)
inactive: [1] -19.7% | [2] -48.1% | [3] | [4] | [5] -45.7%

CC(C)C(O)(CO)CCO[C@@H]1O[C@H](CO[C@H]2OC[C@](O)(CO)[C@H]2O)[C@@H](O)[C@H](O)[C@H]1O (stereo not given in full)
inactive: [1] 2.62% | [2] -11.4% | [3] -9.77% | [4] 4.64% | [5]

— PubChem BioAssay (NCATS)
